As usually defined, the AC50 is the midpoint of the concentration-response curve, whichever way the signal moves.

SMILES strings stand for the structures. Inconclusive results are not listed. The source made the active and inactive calls. Rule for the calls: active = hit-call score of the fitted dose curve at least 0.9, where 1 is the maximum; inconclusive = response in the unintended direction; inactive = score below 0.9.

This assay is described as follows: Tanguay_ZF_120hpf_CFIN_legacy: (Legacy) Oregon State University Tanguay Lab 120 Hour Post-fertilization zebrafish Assay for Caudal Fin Malformation (AID 2283649). A digest of the protocol: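 Binary brightfield scoring of caudal fin defects at 120 hpf after static, light-shielded exposure at 28C from 6 hpf. Tropical 5D embryos, chorion removed with pronase at 4 hpf, final DMSO 0.64%.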
Take `CCOc1cc(C(C)(C)C)ccc1C1COC(c2c(F)cccc2F)=N1` (stereo unspecified): the result was inactive.

For the compound `Nc1c(Cl)c(Cl)nc(C(=O)O)c1Cl`, the result was inactive.

In the case of `COP(=S)(OC)SCn1nnc2ccccc2c1=O`, the call was inactive.

In the case of `CCNP(=S)(OC)O/C(C)=C/C(=O)OC(C)C` (stereo unspecified), the call was inactive.

`CCCCOCN(C(=O)CCl)c1c(CC)cccc1CC`: the outcome was inactive.

On to `CO/N=C(/C1=NOCCO1)c1ccccc1Oc1ncnc(Oc2ccccc2Cl)c1F`, for which the AC50 is 6.85 µM (active).

For `COC(=O)NC(=S)Nc1ccccc1NC(=S)NC(=O)OC`, the compound was called inactive.

For the compound `CNC(=O)Oc1cccc2ccccc12`, the compound was called inactive.

For the compound `COCC(=O)N(c1c(C)cccc1C)C(C)C(=O)OC` (stereo unspecified), the call was inactive.

In the case of `Nc1c(Cl)c(F)nc(OCC(=O)O)c1Cl`, the compound was classed as inactive.

On to `CSC(=O)c1c(C(F)F)nc(C(F)(F)F)c(C(=O)SC)c1CC(C)C`, for which the result was inactive.

Take `Clc1nc(Cl)nc(Nc2ccccc2Cl)n1`: the outcome was inactive.

Take `CCOc1nc(C(Cl)(Cl)Cl)ns1`: the compound was called inactive.

For `CC1(C)CCC(=Cc2ccc(Cl)cc2)C1(O)Cn1cncn1` (stereo unspecified), the call was inactive.

Turning to `CN=C=S`, the call was inactive.

As for `CC(C)C1(C)N=C(c2ncccc2C(=O)O)NC1=O` (stereo unspecified), the call was inactive.

Take `CC(C)N1C(=O)N(c2ccccc2)CSC1=NC(C)(C)C`: the result was inactive.

Take `CN/C(=N\[N+](=O)[O-])NCc1cnc(Cl)s1`: the compound was called inactive.

Take `C=CCOC(=O)C(C)(C)OC(=O)c1cc(-n2c(=O)cc(C(F)(F)F)n(C)c2=O)ccc1Cl`: the outcome was inactive.

For `CCN(CC)c1nc(C)cc(OP(=S)(OC)OC)n1`, the call was inactive.

For the compound `CC(C)Nc1nc(Cl)nc(NC(C)C)n1`, the outcome was inactive.

As to `CCOC(=O)C(C)OC(=O)c1cc(Oc2ccc(C(F)(F)F)cc2Cl)ccc1[N+](=O)[O-]` (stereo unspecified), the outcome was inactive.

Consider `COC(=O)N(C(=O)N1CO[C@@]2(C(=O)OC)Cc3cc(Cl)ccc3C2=N1)c1ccc(OC(F)(F)F)cc1`, for which the compound was called inactive.

Take `O=c1n(Cl)c(=O)n(Cl)c(=O)n1Cl`: the compound was classed as inactive.

`Cc1ccc(N=CN(C)C=Nc2ccc(C)cc2C)c(C)c1`: the call was inactive.

Turning to `Clc1cccc(C(Cl)(Cl)Cl)n1`, the result was inactive.

For the compound `OC(c1ccc(Cl)cc1)(c1ccc(Cl)cc1)C(Cl)(Cl)Cl`, the outcome was inactive.

Consider `CC(C)=CC1C(C(=O)OCc2coc(Cc3ccccc3)c2)C1(C)C` (stereo unspecified), for which the call was inactive.

For the compound `O=C(O)c1c(Cl)ccc2cc(Cl)cnc12`, the call was inactive.

As to `CCNC(=O)NC(=O)C(C#N)=NOC`, the compound was classed as inactive.

With `COC(=O)NS(=O)(=O)c1ccc(N)cc1`, the result was inactive.
